Source: PubChem BioAssay

Experiment: small-molecule microarray binders of probe aNog, primary screen, biochemical, biotinylated probe, 635/667 nm fluorescence (AID 1115);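 also: probe is biotinylated aNog protein used at 0.15 µg/mL for 1 h at 4 C; z-score combines 667 nm fluorescence of each spot with its signal to noise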
Settings: higher = more signal
For `COCCOC(=O)N1C(=O)[C@@]2(c3cc(C#CC4(O)CCCCCC4)ccc31)[C@H](C(=O)N1CCN(c3ncccn3)CC1)[C@H]1C(=O)O[C@H](c3ccccc3)[C@H](c3ccccc3)N1[C@@H]2c1ccccc1OCCO`, the composite z-score was -0.263.
`CCCC=C(CCC)[C@@H](NC(=O)CCc1ccccc1)c1ccc(C(F)(F)F)cc1` showed a composite z-score of 0.555.
For `CC(C)[C@H]1NC(=O)[C@@]23C(=O)N[C@@H](Cc4ccccc4)C2[C@H](C)[C@@]2(C)O[C@H]2C3/C=C/CCC/C=C/CNC(=O)[C@H](Cc2ccccc2)NC1=O` (some centres undefined), the composite z-score was -0.455.
Compound `CCCCNC(=O)c1ccc(C#C[Si](C(C)C)(C(C)C)C(C)C)c(OC(C)=O)c1` has a composite z-score of -0.216.
In the case of `C=C(/C(=C/C[C@H](OC(=O)c1ccncc1)c1ccccc1OCCO)c1cnc2ccccc2c1)C(C)C`, the composite z-score is reported as -0.0809.
Work on `COc1cc(NN2C(C(O)c3cc(OC)c(OC)c(OC)c3)C=CC3C(=O)N(c4ccccc4)C(=O)C32)cc(OC)c1OC` (centres undefined) yielded a composite z-score of 0.756.
Work on `COC(=O)[C@@]1(Cc2ccccc2)[C@H]2c3cc(C(=O)N4CCCC4)n(CCSCCO)c3C[C@H]2CN1C(=O)c1ccccc1` yielded a composite z-score of 2.24.
Work on `COCCOC(=O)N1C(=O)[C@@]2(c3cc(C#Cc4ccc(OC)cc4)ccc31)[C@H](c1ccc(OCCO)cc1)N1[C@H](c3ccccc3)[C@H](c3ccccc3)OC(=O)[C@H]1[C@@H]2C(=O)Nc1nc2ccccc2s1` yielded a composite z-score of 0.0044.
For `COCCOC(=O)N1C(=O)[C@@]2(c3cc(C#CCC(C(=O)OC)C(=O)OC)ccc31)[C@H](c1ccc(O)cc1)N1[C@H](c3ccccc3)[C@H](c3ccccc3)OC(=O)[C@H]1[C@@H]2C(=O)NC[C@H](O)c1ccccc1`, the composite z-score was -0.346.
`CCCCCCCCCCC(O)C1C=CC2C(=O)N(c3ccccc3)C(=O)C2N1Nc1ccccc1F` (centres undefined) showed a composite z-score of 0.238.
`COc1ccc(C(O)C2C=CC3C(=O)N(c4ccccc4)C(=O)C3N2Nc2ccc(C(C)C)cc2)c2ccccc12` (centres undefined) showed a composite z-score of -0.229.
In the case of `O=C1C2C=CC(C(O)c3cc(C(F)(F)F)cc(C(F)(F)F)c3)N(Nc3ccccc3F)C2C(=O)N1c1ccccc1` (centres undefined), the composite z-score is reported as 1.97.
`C=C(CCCC)C(=O)CC[C@@H](OC(=O)c1cccnc1)c1ccc(OCCO)cc1` gave a composite z-score of -0.374.
With `C=C(/C(=C/C[C@@H](OC(=O)c1ccncc1)c1cccc(OCCO)c1)c1cnc2ccccc2c1)C(C)C` the composite z-score was 0.419.
With `CC(C)CNC(=O)[C@@]1(c2ccc([N+](=O)[O-])cc2)CC(=O)N(C2CCCCC2)[C@@H]1c1ccc(CO)cc1` the composite z-score was 0.323.
For `C[C@]1(C(=O)O)c2ccccc2C(=O)N(Cc2ccc(OC(F)(F)F)cc2)[C@H]1c1ccc(CO)cc1`, the composite z-score was 0.265.
Work on `C=C(COC)C(=O)CC[C@H](OC(=O)c1cccnc1)c1ccc(CO)o1` yielded a composite z-score of -0.447.
For `COCCOC(=O)N1C(=O)[C@@]2(c3cc(C#CCC(C(=O)OC)C(=O)OC)ccc31)[C@H](C(=O)NC[C@H](O)c1ccccc1)[C@H]1C(=O)O[C@H](c3ccccc3)[C@H](c3ccccc3)N1[C@@H]2c1ccc(O)cc1`, the composite z-score was -0.038.
In the case of `Cc1cccc([C@H]2C[C@H]3C(Br)=C[C@@H]2C(=O)[C@]32CO2)c1`, the composite z-score is reported as -0.0784.
In the case of `C=CCC(OC(C)=O)[C@@H]1[C@@H](N(Cc2ccc(-c3cccc(C(F)(F)F)c3)o2)C(=O)c2cccc3ccccc23)c2cc(OCCCO)ccc2N1C(=O)Cc1ccc(OC)cc1` (some centres undefined), the composite z-score is reported as -0.083.
`CC(C)C[C@@H]1NC(=O)[C@@]23C(=O)N[C@@H](Cc4ccccc4)C2[C@H](C)[C@@]2(C)O[C@H]2C3/C=C/C/C=C\CNC(=O)[C@@H](C)NC1=O` (some centres undefined) showed a composite z-score of -0.636.
Compound `CCOC(=O)C1=CCN(S(=O)(=O)c2ccc(C)cc2)C1c1ccccc1` (centres undefined) has a composite z-score of 0.46.
For `COCCOC(=O)N1C(=O)[C@@]2(c3ccccc31)[C@H](c1ccccc1OCCO)N1[C@H](c3ccccc3)[C@H](c3ccccc3)OC(=O)[C@H]1[C@@H]2C(N)=O`, the composite z-score was 0.389.
In the case of `C=C(COC)C(=O)CC[C@@H](OC(=O)c1cccnc1)c1ccccc1OCCO`, the composite z-score is reported as 0.412.
